Screening data from PubChem.
ALOX12 inh: blocks human arachidonate 12S-lipoxygenase; purified 12hLO, xylenol orange hydroperoxide absorbance; Potency, µM (doses to about 108 µM), actives largely listed as inhibitors; hit rate 1.1% among 580,000
Target sequence (P18054 whole entry, looked up): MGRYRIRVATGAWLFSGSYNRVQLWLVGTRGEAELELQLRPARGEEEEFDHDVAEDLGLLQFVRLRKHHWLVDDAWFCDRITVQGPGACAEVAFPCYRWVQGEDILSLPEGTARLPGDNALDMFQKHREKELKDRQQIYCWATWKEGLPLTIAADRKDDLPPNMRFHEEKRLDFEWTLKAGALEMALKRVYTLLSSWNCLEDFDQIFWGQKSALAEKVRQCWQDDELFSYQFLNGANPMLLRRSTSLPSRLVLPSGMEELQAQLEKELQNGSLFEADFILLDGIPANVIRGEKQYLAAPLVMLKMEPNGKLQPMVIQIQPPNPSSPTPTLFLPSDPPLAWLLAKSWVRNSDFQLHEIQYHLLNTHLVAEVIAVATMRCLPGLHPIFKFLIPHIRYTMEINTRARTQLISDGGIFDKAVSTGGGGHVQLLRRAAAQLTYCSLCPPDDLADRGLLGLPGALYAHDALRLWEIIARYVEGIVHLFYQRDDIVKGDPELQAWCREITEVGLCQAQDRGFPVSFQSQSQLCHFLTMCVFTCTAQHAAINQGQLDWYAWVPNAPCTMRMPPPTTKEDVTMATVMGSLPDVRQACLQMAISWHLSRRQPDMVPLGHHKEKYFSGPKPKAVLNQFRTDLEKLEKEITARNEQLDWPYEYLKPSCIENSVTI
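Hydroperoxide product was detected by ferrous iron/xylenol orange as the 573 to 405 nm absorbance ratio. Arachidonic acid at 40 uM (final) was turned over for 30 min at room temperature by 150 nM human 12hLO, pH 7.0 Hepes buffer, after 15 min compound preincubation.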
G9a block: G9a (human) methyltransferase inhibition; G9a H3K9 monomethylation, AlphaScreen, 2 h; Potency, µM (series often up to 102 µM), actives largely listed as inhibitors; hit rate 8.8% among 350,000; AID 504332; Q96KQ7; note: nearly all actives have a fitted effect of over 75% in size
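Chemiluminescent proximity detection of H3K9 monomethylation, read after 10 min bead incubation in the dark. Reaction: 20 nM G9a, 500 nM biotin-H3K9 peptide, 20 uM SAM cofactor, 2 h, room temperature, following 15 min enzyme-compound preincubation.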
GRP78 ERSR act: ER stress response induction in glioma; hit rate 0.02% among 420,000; U87-MG GRP78 promoter luciferase reporter, 16 h; Potency, µM, usual class: activators; AID 602332; note: series mostly up to about 76 µM; nearly all actives have a fitted effect of over 35% in size
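Stably transfected U87-MG human glioma cells carrying a GRP78-based luminescent sensor were seeded at 1000 cells/well, pin-dosed with compounds and incubated 16 h. Luciferase reagent was then added, and end-point luminescence was read after 10 min at room temperature.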
Sfp inh: blocks B. subtilis Sfp PPTase activity; Q9F4F7; Biochemical Sfp PPTase activity, qHTS; Potency, µM, actives largely listed as inhibitors; hit rate 3.5% among 310,000;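 note: the enzyme is Sfp with the accession as filed and its product quenches rhodamine fluorescence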
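Fluorescence-quenching assay: 15 nM Sfp-PPTase preincubated 15 min at room temperature with compound, then 5 uM rhodamine-CoA and 12.5 uM BHQ-2-labelled YbbR peptide added. Fluorescence (ex 525/em 598 nm) read at start and after 30 min; difference gives rate.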
VDR inh: vitamin D3 receptor (human) inhibition | VDR-SRC2-3 peptide fluorescence polarization, 2 h | hit rate 0.93% among 400,000 | Potency, µM, most hits filed as inhibitors | P11473 | AID 504847
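FP read-out; VDR + SRC2-3 coactivator peptide; 23 nl compound by pintool; 2 h RT incubation; reagents held at 4 deg C, protected from light.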
A number is an active result; – = inactive; ? = inconclusive; · = not tested or not shown; ! = a repeat was not active; [ ] = another dose, or the depositor's remark. The entries come from a sample that favours hits as a whole. Calls come from the whole dose curve; as a rule, active = well fitted curve in the direction sought with a large enough effect; inconclusive = small, poorly fitted or top-dose-only effect, or another doubt; inactive = no such curve, though single readings can be large; an effect the other way counts as inactive or inconclusive.

SMILES	ALOX12 inh	G9a block	GRP78 ERSR act	Sfp inh	VDR inh
CCOC(=O)C(=Cc1ccc(OCc2ccc([N+](=O)[O-])cc2)c(OC)c1)C(=O)OCC	–	–[12.7 µM]	–	–	79µM
CC(C)OCCCNC(=O)c1cc(C2CC2)nc2ccccc12	–	·	·	·	·
CCN1CCN(CC(=O)c2c[nH]c3ccc(C)cc23)CC1	?	–	–	–	–
COCCn1c(SCC(=O)N(C(C)C)C(C)C)nnc1-c1cc2ccccc2cc1O	–	?	–	–	–
O=C(NCCO)c1ccc2c3n(nc2c1)-c1ccc(Cl)cc1CO3	–	–[12.7 µM]	–	89µM	–
CN=Cc1sc2ccccc2c1O	–	50µM	–	–	–
O=C(/C=C/c1ccccc1)NC(=S)NNC(=O)c1cccnc1	–	22µM	–	–	–
COc1ccc(C(=O)Nc2nncs2)cc1S(=O)(=O)N1CC(c2ccccc2)CC1=O (centres undefined)	–	50µM	–	–	–
COC(=O)c1c(N2C(=O)CC(Sc3ccccc3C(=O)O)C2=O)sc(C)c1C (centres undefined)	–	1.6µM	–	–	?
COc1ccc(CCN2C(=O)C=CC2=O)cc1OC	–	·	–	·	?
O=C(COC(=O)C12CC3CC(CC(C3)C1)C2)Nc1ccc2[nH]c(=O)[nH]c2c1	·	–	–	–	–
COc1cc(Cl)c(C)cc1NC(=S)NN	?	6.3µM	–	35µM	–
O=C(CSc1ncc(-c2cccc(Br)c2)o1)NC1CCCCC1	–	·	·	·	·
Cn1c(=O)[nH]c(=O)c2c1nc(SCCN1CCCCC1)n2CCCc1ccccc1	–	8.9µM	–	3.5µM	35µM
O=C(COC(=O)c1cnccn1)NCc1ccccc1Cl	–	·	–	·	·
NC(=O)C(CC(=O)O)NC(=O)[C@@H]1CCOc2c(I)cc([N+](=O)[O-])cc2C(=O)N[C@@H](CCC(=O)O)C(=O)N[C@@H](CO)C(=O)N1 (some centres undefined)	·	7.94µM	–	–	–
Cc1ccc(NC(=O)C2CCCN(S(=O)(=O)c3cnc[nH]3)C2)cc1C (centres undefined)	–	–	–	–	–
O=C(O)c1ccc(Cl)cc1Nc1nc2cc(Cl)ccc2o1	8.91µM	–	–	–	?
Oc1c(C(c2ccc(Cl)cc2Cl)N2CCN(c3ccccc3)CC2)sc2nc(-c3ccco3)nn12 (centres undefined)	–	11µM	–	·	–
N#Cc1ccc(OCC(=O)Nc2ccncc2)cc1	?	50µM	–	–	–
Nc1ccc(S(=O)(=O)N2CCCC2C(=O)O)cc1 (centres undefined)	–	–	–	79.4µM	–
COC(=O)C(Cc1c[nH]c2ccccc12)NC(=O)C(=O)c1c[nH]c2ccccc12 (centres undefined)	–	32µM	–	–	–
CCN1CCN(c2nc3ccccc3nc2C(C#N)S(=O)(=O)c2ccc(OC)cc2)CC1 (centres undefined)	18µM	·	·	·	·
Cc1cccc(C)c1OCc1n[nH]c(=S)o1	45µM	2.2µM	–	–	–
O=[N+]([O-])c1ccc(CN2CCSCC2)cc1	–	25.1µM	–	–	–
SMILES	ALOX12 inh	G9a block	GRP78 ERSR act	Sfp inh	VDR inh
C/C=C/C(=O)N1CC2(CC(c3cccc(NC(=O)/C(C)=C/C)c3)=NO2)C[C@H]1C(N)=O (some centres undefined)	–	–	–	–	–
COc1ccc(Cl)cc1-c1ccc2c(c1)C(=O)N1CC[C@H](NC(=O)c3cccs3)C[C@H]1C(=O)N2	–	·	·	·	·
CCN(CC)CCn1c2ccccc2c2n[nH]c(=S)nc21	32µM	1.3µM	–	28µM	–
CCn1c(COc2ccc(Cl)cc2)n[nH]c1=S	15.8µM	·	·	·	·
O=C(NCCC(=O)N1CCCC1)c1cc2ccccc2oc1=O	–	·	·	·	·
Cc1ccc2ccc(C(Nc3ccccc3)c3ccc(C(C)C)cc3)c(O)c2n1 (centres undefined)	–	·	·	·	·
C=C(C)COc1ccc2c(C)c(CCC(=O)NCc3ccc(S(N)(=O)=O)cc3)c(=O)oc2c1	–	·	·	·	·
COc1cc2c(cc1OC)-c1cc(=Nc3c(C)cc(C)cc3C)n(C)c(=O)n1CC2	·	21µM	–	71µM!	–
O=C(CSc1ncnc2cc(-c3ccc(F)cc3)sc12)NC1CCCC1	–	·	·	·	·
CN1CCOC(CNC(=O)Cc2ccc(F)c(Br)c2)C1 (centres undefined)	–	·	·	·	·
CC(=O)c1ccc(OC(=O)c2ccccc2F)cc1OC(=O)c1ccccc1F	–	·	·	·	·
